The text below walks through data of PubChem BioAssay (Tox21).

Unmarked numbers belong to inactive results. Results filed as inconclusive are left out. The source made the active and inactive calls. Unless noted, calls come from the whole dose curve; as a rule, active = well fitted curve in the direction sought with a large enough effect in the repeat runs; inconclusive = weak or mixed curves; inactive = no such curve, though single readings can be large; an effect the other way counts as inactive or inconclusive.

Assay [1] can be described thus: qHTS assay for small molecule agonists of the p53 signaling pathway (AID 651631; calls by dose curve; note: nearly all actives have a fitted effect of over 15% in size; note: potency is the fitted concentration of half-maximal effect). The essentials: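 HCT-116 p53RE-bla reporter line, 16 h compound treatment at 37 °C, then fluorescence after 2 h with B/G FRET substrate.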
For orientation: In qHTS, concentration-response curves come from the screen itself.

The nature of assay [2]: qHTS assay for small molecules that induce genotoxicity in human embryonic kidney cells expressing luciferase-tagged ATAD5 (AID 651632). Note: nearly all actives have a fitted effect of over 15% in size. The gist of the method: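 Concentration-response screen for ATAD5 upregulation in HEK293T luciferase reporter cells; 16 hr treatment at 37C, then luminescence after 30 min with Amplite at room temperature.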
The nature of assay [3]: qHTS assay for small molecule agonists of the p53 signaling pathway - cell viability (AID 651633; calls by dose curve;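 note: p53RE-bla HCT reporter cells with a stable beta-lactamase p53 reporter; nearly all actives have a fitted effect of over 30% in size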). The essentials:
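Viability counter-read: CellTiter-Glo luminescence (30 min, room temperature) in the same p53RE-bla plates. These plates had been exposed to compounds for 16 h at 37 C.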

The nature of assay [4]: qHTS assay for small molecules that induce genotoxicity in human embryonic kidney cells expressing luciferase-tagged ATAD5 - cell viability (AID 651634; calls by dose curve; note: nearly all actives have a fitted effect of over 25% in size). The gist of the method:
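15.5 hr compound or vehicle exposure of HEK293T cells expressing luciferase-tagged ATAD5 at 37C; live-cell protease activity is read by fluorescence after 30 min of CellTiter-Fluor.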

The nature of assay [5]: qHTS assay to test for compound auto fluorescence at 590 nm (red) in HepG2 cells (AID 720674). The gist of the method: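 1 hr compound incubation on HepG2 cells, 37 C, 5% CO2; plate read ex 540 nm / em 590 nm; intensities reported as Rose Bengal sodium equivalents.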
Assay [6] is described as follows: qHTS assay to test for compound auto fluorescence at 535 nm (green) in HepG2 cells (AID 720675).
Assay [7] can be described thus: qHTS assay to test for compound auto fluorescence at 590 nm (red) in HEK293 cells (AID 720679). The essentials: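 HEK293 cells (2,000/well, medium with 10% dialyzed FBS) attached for 4-5 hr at 37C, received 23 nL compound and were incubated overnight at 37C, 5% CO2. Red fluorescence was then read at 540/590nm Ex/Em, referenced to Rose Bengal sodium.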
Assay [8] in a line: qHTS assay to test for compound auto fluorescence at 535 nm (green) in HEK293 cells (AID 720680).
Assay [9] is described as follows: qHTS assay to test for compound auto fluorescence at 460 nm (blue) in HEK293 cell free culture (AID 720681). The gist of the method:
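Blue fluorescence (Ex 405/Em 460 nm, triamterene-equivalent) was read immediately after pin transfer of compound or DMSO into medium (DMEM, 10% FBS) without cells.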

A short description of assay [10]: qHTS assay to test for compound auto fluorescence at 590 nm (red) in HEK293 cell free culture (AID 720683). The essentials: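 Red-channel autofluorescence of compounds in culture medium (DMEM, 10% FBS), no cells, measured at 540/590 nm. Rose Bengal sodium is the reference fluorophore for equivalence.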
The nature of assay [11]: qHTS assay to test for compound auto fluorescence at 590 nm (red) in HepG2 cell free culture (AID 720684). The gist of the method: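 Cell-free; medium MEM + 10% FBS; compound or DMSO added by pintool; read Ex 540/Em 590 nm; Rose Bengal sodium as red reference fluorophore.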
Assay [12] can be described thus: qHTS assay to test for compound auto fluorescence at 460 nm (blue) in HepG2 cell free culture (AID 720685). The gist of the method:
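Cell-free plates of MEM plus 10% FBS received 23 nL compound or DMSO vehicle; blue-channel (405/460 nm) intensity scored against triamterene as reference fluorophore.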

Assay [13] can be described thus: qHTS assay to test for compound auto fluorescence at 535 nm (green) in HepG2 cell free culture (AID 720686).
The nature of assay [14]: qHTS assay to test for compound auto fluorescence at 460 nm (blue) in HepG2 cells (AID 720687). The gist of the method:
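Blue-channel autofluorescence (Ex/Em 405/460 nm, triamterene-equivalent) was measured after 1 hr compound exposure at 37 C, 5% CO2. Cells were HepG2, plated overnight at 37 C in MEM plus 10% FBS.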

Assay [15] concerns the target Glucocorticoid receptor (Homo sapiens) (UniProt P04150). The assay is described as follows: qHTS assay to identify small molecule agonists of the glucocorticoid receptor (GR) signaling pathway (AID 720691; active = well fitted activation curve with a large enough effect in the signal ratio in the repeat runs, not every such curve was filed as active; the % refers to the signal ratio). Conditions: GR-bla HeLa, beta-lactamase reporter ratio, 18 h; activation: at 62.4 µM (top of the series). The essentials:
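Measures GR pathway activation through a GRE-beta-lactamase reporter stably integrated in HeLa cells, with 18 h compound treatment at 37 C and fluorescence detection using a FRET substrate.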

Assay [16] shares this target. The assay is described as follows: qHTS assay to identify small molecule antagonists of the glucocorticoid receptor (GR) signaling pathway (AID 720692; active = well fitted inhibition curve with a large enough effect in the signal ratio in the repeat runs, not every such curve was filed as active; the % refers to the signal ratio; note: potency is the fitted concentration of half-maximal effect). The essentials: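 Tox21 10K library screened in concentration-response for blockade of dexamethasone (5 nM final)-induced GRE-bla reporter activity in HeLa cells; 18 h treatment, fluorescence read.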
Assay [17] in a line: qHTS assay for small molecule disruptors of the mitochondrial membrane potential - cell viability (AID 720634; calls by dose curve; note: nearly all actives have a fitted effect of over 20% in size; note: potency is the fitted concentration of half-maximal effect). The gist of the method:
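In this qHTS format, HepG2 cells plated overnight were pinned with compound, incubated 1 hr, and assayed for ATP luminescence with CellTiter-Glo after m-MPI dye addition.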

The nature of assay [18]: qHTS assay to test for compound auto fluorescence at 460 nm (blue) in HEK293 cells (AID 720678). The essentials:
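HEK293 cells (2,000 per well, medium with 10% dialyzed FBS) attached for 4-5 hr at 37C, then received compound and stood overnight at 37C, 5% CO2. Blue fluorescence was read at Ex/Em 405/460 nm and expressed relative to triamterene.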

Assay [19] can be described thus: qHTS assay to test for compound auto fluorescence at 535 nm (green) in HEK293 cell free culture (AID 720682). The essentials: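 Steps: dispense DMEM/10% FBS into empty wells; pin in compound or DMSO; measure fluorescence at 485/535 nm. Values are fluorescein equivalents.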
Assay [20] can be described thus: qHTS assay for small molecule disruptors of the mitochondrial membrane potential (AID 720635). Note: potency is the fitted concentration of half-maximal effect. The essentials:
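Mitochondrial membrane potential tracked with Mito-MPS dye, red aggregates (ex 540/em 590 nm) against green monomers (ex 490/em 535 nm). Compound treatment 1 hr at 37C, dye 30 min in HepG2.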

Glucocorticoid receptor (Homo sapiens), sequence (P04150 whole entry, looked up): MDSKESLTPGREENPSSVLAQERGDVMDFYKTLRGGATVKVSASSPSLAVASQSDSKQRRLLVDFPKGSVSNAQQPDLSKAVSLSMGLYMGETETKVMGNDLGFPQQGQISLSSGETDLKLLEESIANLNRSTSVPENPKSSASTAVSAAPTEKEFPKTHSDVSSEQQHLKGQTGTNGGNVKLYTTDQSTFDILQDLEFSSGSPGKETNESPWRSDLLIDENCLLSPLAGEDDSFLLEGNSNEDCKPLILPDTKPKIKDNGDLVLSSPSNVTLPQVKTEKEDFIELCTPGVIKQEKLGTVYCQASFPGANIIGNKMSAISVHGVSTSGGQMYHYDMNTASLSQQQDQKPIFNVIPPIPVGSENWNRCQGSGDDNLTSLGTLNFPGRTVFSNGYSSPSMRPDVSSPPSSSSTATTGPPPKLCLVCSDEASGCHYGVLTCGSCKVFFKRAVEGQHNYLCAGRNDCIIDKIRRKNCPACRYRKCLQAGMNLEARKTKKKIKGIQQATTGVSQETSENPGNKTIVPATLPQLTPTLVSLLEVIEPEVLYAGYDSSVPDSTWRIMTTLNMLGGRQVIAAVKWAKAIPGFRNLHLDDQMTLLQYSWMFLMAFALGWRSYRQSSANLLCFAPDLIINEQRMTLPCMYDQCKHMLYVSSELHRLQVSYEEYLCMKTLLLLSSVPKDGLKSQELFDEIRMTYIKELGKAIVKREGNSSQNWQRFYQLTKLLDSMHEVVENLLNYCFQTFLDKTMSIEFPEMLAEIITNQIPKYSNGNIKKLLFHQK

Consider `CCOC(=O)CCN(SN(C)C(=O)Oc1cccc2c1OC(C)(C)C2)C(C)C`, for which the Potency result in [1], in assay [2], in assay [3], in assay [4], in [6] and in [9] was “inactive” each time. Besides, the Potency result in assay [12], in assay [13], in [14], in assay [15] and in [16] was “inactive” in each case. For the same compound, the result in assay [5], in assay [7], in assay [8], in [10] and in [11] was inactive.

As to `CCN(CC)CCN1C(=O)CN=C(c2ccccc2F)c2cc(Cl)ccc21`, the Potency entry in [1], in assay [2], in assay [3], in [17], in assay [6] and in assay [18] was “inactive” in each case. For the same compound, the Potency result in [9], in [12], in assay [13], in assay [14], in assay [15] and in assay [16] was “inactive” in each case. Also, the result in [5], in assay [7], in assay [8], in assay [19], in assay [10] and in assay [11] was inactive.

As to `Nc1ccccc1-c1ccccc1`, the Potency entry in [1], in assay [2], in assay [3], in assay [17], in [6] and in assay [18] was “inactive” in each case. Also, the Potency entry in assay [9], in assay [12], in assay [13], in assay [14] and in [15] was “inactive” in each case. The compound was classed as inactive in [5], in assay [7], in assay [8], in assay [19], in assay [10] and in assay [11].

Turning to `C=CC(=C)C`, the Potency entry in [1], in assay [2], in [3], in assay [4], in assay [6] and in assay [18] was “inactive” in each case. Further, the Potency result in assay [9], in [12], in assay [13] and in [14] was “inactive” in each case. The result in assay [5], in assay [7], in assay [8], in assay [10] and in assay [11] was inactive.

Take `CCC(C)Br` (stereo not drawn): the Potency entry in [1], in [2], in assay [3], in assay [17], in assay [6] and in assay [18] was “inactive” each time. Also, the Potency result in assay [9], in [12], in [13] and in assay [14] was “inactive” each time. In addition, the call in [5], in [7], in assay [8], in assay [19], in [10] and in assay [11] was inactive.

For `N#Cc1c[nH]cc1-c1cccc2c1OC(F)(F)O2`, the Potency is 8.63 µM (active) in [1], 5.45 µM (active) in assay [17], 2.17 µM (active) in assay [20] and 9.77 µM (active) in [16]. Moreover, the Potency entry in assay [2], in assay [4], in assay [6], in [18], in assay [9] and in assay [12] was “inactive” each time. Moreover, the Potency result in assay [13] and in assay [14] was “inactive” each time. Moreover, the outcome in [5], in assay [7], in [8], in [10] and in assay [11] was inactive.

As for `Cc1cc(C2CC2)nc(Nc2ccccc2)n1`, the Potency result in assay [1], in assay [2], in assay [3], in assay [4], in [6] and in [18] was “inactive” throughout. Also, the Potency entry in [9], in [12], in [13] and in assay [14] was “inactive” each time. For the same compound, the outcome in [5], in assay [7], in [8], in assay [19], in [10] and in assay [11] was inactive.

Take `CNC(=O)Oc1cc(C)cc(C(C)C)c1`: the Potency entry in assay [1], in assay [2], in [3], in [4], in assay [6] and in assay [9] was “inactive” throughout. For the same compound, the Potency entry in assay [12], in assay [13] and in assay [14] was “inactive” each time. For the same compound, the result in assay [5], in assay [7], in assay [8] and in assay [19] was inactive.
